Records with an inconclusive call do not appear. The source made the active and inactive calls. Calls come from the whole dose curve; as a rule, active = well fitted curve in the direction sought with a large enough effect; inconclusive = small, poorly fitted or top-dose-only effect, or another doubt; inactive = no such curve, though single readings can be large; an effect the other way counts as inactive or inconclusive.

The nature of assay [1]: OV-KATE Cancer Cell Toxicity qHTS against the NCATS CANVASS Library (AID 1347345). Note: potency is the fitted concentration of half-maximal effect. In outline: (§1)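 Per well, 1000 cells; exposure 72 h with compound at 11 final concentrations; readout CellTiter-Glo luminescence.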
On the technique in general: qHTS replaces the single test concentration by a dilution series.

A short description of assay [2]: OV-SAHO Cancer Cell Toxicity qHTS against the NCATS CANVASS Library (AID 1347348). Note: nearly all actives have a fitted effect of over 55% in size. Note: potency is the fitted concentration of half-maximal effect. In outline: as §1
Assay [3] in a line: Panc-1005 Cancer Cell Toxicity qHTS against the NCATS CANVASS Library (AID 1347349). Note: nearly all actives have a fitted effect of over 60% in size. Note: potency is the fitted concentration of half-maximal effect. The essentials: as §1
The nature of assay [4]: SW1088 Cancer Cell Toxicity qHTS against the NCATS CANVASS Library (AID 1347350). Note: nearly all actives have a fitted effect of over 75% in size. Note: potency is the fitted concentration of half-maximal effect. The essentials:
as §1

Assay [5] is described as follows: U-118MG Cancer Cell Toxicity qHTS against the NCATS CANVASS Library (AID 1347351). Note: potency is the fitted concentration of half-maximal effect. The essentials: as §1
Assay [6] in a line: COV-362 Cancer Cell Toxicity qHTS against the NCATS CANVASS Library (AID 1347352). Note: series mostly up to about 38 µM. In outline: (§2)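 qHTS cytotoxicity: compounds tested in 11 concentrations on 1000 seeded cells per well over 72 h; bortezomib served as control; signal from CellTiter-Glo luminescence.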
Assay [7] in a line: A2780 Cisplatin Sensitive Ovarian Cancer Cell Toxicity qHTS against the NCATS CANVASS Library (AID 1347353). Note: nearly all actives have a fitted effect of over 60% in size. Note: potency is the fitted concentration of half-maximal effect. In outline: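 Seventy-two-hour exposure of cisplatin-sensitive A2780 ovarian cells to an 11-concentration qHTS series; cytotoxicity is inferred from loss of ATPLite luminescence. Bortezomib titration served as positive control.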
Assay [8] in a line: UWB1.289-WTBRCA1 Cancer Cell Toxicity qHTS against the NCATS CANVASS Library (AID 1347354). Note: potency is the fitted concentration of half-maximal effect. The essentials:
as §2

A short description of assay [9]: SDT Cancer Cell Toxicity qHTS against the NCATS CANVASS Library (AID 1347365). Note: nearly all actives have a fitted effect of over 60% in size. Note: potency is the fitted concentration of half-maximal effect. In outline: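 Dispense 500 SDT cells per well; pin-transfer compounds; incubate 72 hr at 37C, 5% CO2, 95% RH; add CellTiterGlo and read luminescence.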
The nature of assay [10]: KB-3-1 Cancer Cell Toxicity qHTS against the NCATS CANVASS Library (AID 1347366). Note: nearly all actives have a fitted effect of over 75% in size. Note: potency is the fitted concentration of half-maximal effect. In outline:
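KB-3-1 cells (500 cells/well) in DMEM + 10% FBS were treated with compounds for 72 hr at 37C, 5% CO2. Viability was read as CellTiter-Glo luminescence after 10 minutes at room temperature.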

A short description of assay [11]: G06 Cancer Cell Toxicity qHTS against the NCATS CANVASS Library (AID 1347368). Note: nearly all actives have a fitted effect of over 60% in size. Note: potency is the fitted concentration of half-maximal effect. In outline: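 Cytotoxicity toward canine glioma G06 cells is scored from cellular ATP via luminescence after 72 hr compound exposure at 500 cells/well.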
The nature of assay [12]: DH5-alpha competent E. coli microbial cell viability qHTS against the NCATS CANVASS Library (AID 1347377). To be noted: outcome: dose series up to 46.1 µM unless noted. In outline: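 Cell viability of competent DH5-alpha E. coli is scored from ATP content by luminescence. Cells sit overnight at 37C with compound across an 11-point concentration series.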
The nature of assay [13]: qHTS for H2AX Agonists against the NCATS CANVASS Library (AID 1347378). Note: potency is the fitted concentration of half-maximal effect. The essentials: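 CHO-K1 cells were plated overnight at 37C, then exposed to compounds (concentration series, 0.76% DMSO final) for 3 hr at 37C. Lysates received Eu-cryptate anti-pH2AX (S139) and d2 anti-H2AX antibodies; after 24 hr at room temperature, TR-FRET 665/620 nm ratio was read.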
A short description of assay [14]: Inflammasome Signaling qHTS Counterscreen: IL-1-beta AlphaLISA counterscreen against the NCATS CANVASS Library (AID 1347381).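 Note: cell-free check with purified IL-1β in medium and no THP-1 cells; series mostly up to about 57 µM.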 In outline:
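To flag interference with the AlphaLISA read-out, a known amount of purified IL-1-beta (4 pg) replaced cell supernatant. Detection used anti-IL-1-beta acceptor beads, biotinylated antibody and streptavidin donor beads at room temperature.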

Assay [15] is described as follows: qHTS assay for small molecule disruptors of mitochondrial membrane potential screened against the NCATS CANVASS Library (AID 1347389). Note: nearly all actives have a fitted effect of over 60% in size. Note: potency is the fitted concentration of half-maximal effect. In outline:
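Compounds tested in 11-point qHTS series on HepG2 cells for 1 hr; membrane-potential dye added for 30 min at 37C. Lower red-to-green ratio indicates loss of potential.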

The nature of assay [16]: qHTS for inhibitors of ER calcium dysfunction: SERCaMP assay screened against the NCATS CANVASS Library (AID 1347393). Note: nearly all actives have a fitted effect of over 40% in size. Note: potency is the fitted concentration of half-maximal effect. In outline: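 qHTS in SH-SY5Y reporter cells: 16 h compound pretreatment, 4 h thapsigargin, then secreted Gaussia luciferase measured by luminescence.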
Assay [17] can be described thus: Redox Reaction Profiling qHTS: Assay Interference Panel against the NCATS CANVASS Library (AID 1347401). In outline:
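Resazurin (5 uM) conversion to resorufin measured with 200 uM DTT in 50 mM HEPES pH 7.3, 50 mM NaCl. Compounds tested in 11-point qHTS series. Fluorescence (ex 525/em 598 nm) read before and after 15 min dark incubation.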

Assay [18] can be described thus: HEK293 24hr Apoptosis Induction qHTS against the NCATS CANVASS Library (AID 1347359). Note: potency is the fitted concentration of half-maximal effect. In outline: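 HEK293 cells (500/well, DMEM + 10% FBS) were exposed to compounds in an 11-point series for 24 hours at 37 degrees C, then caspase-3/7 activity was read by Caspase-Glo DEVD luciferase luminescence after 15 min.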
Assay [19] is described as follows: qHTS for ATAD5 Agonist screened against the NCATS CANVASS Library (AID 1347367).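 Note: luciferase reporter driven by ATAD5 which rises upon DNA damage.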 In outline: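 HEK293T cells stably carrying an ATAD5-controlled luciferase reporter (2000 cells/well) attached for 5 hr, then received compounds in an 11-point series for 16hr at 37C. Luminescence was read after a 30 min room-temperature reagent step.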
Assay [20] in a line: Vero-766 cells viability qHTS against the NCATS CANVASS Library: Counterscreen for Zika virus inhibition assay (AID 1347394). Note: nearly all actives have a fitted effect of over 60% in size. Note: potency is the fitted concentration of half-maximal effect. The essentials: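 Uninfected Vero 766 (African green monkey) cells, 1000/well, attached overnight, then exposed 72 h at 37C to compounds (11-point qHTS). Viability read by CellTiter-Glo luminescence; media-only wells served as 100% inhibition.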

As for `C[C@@]12C[C@@H](C[C@@H]3C(=O)O[C@@H](c4ccoc4)[C@H](OC(=O)c4ccccc4)[C@@H]31)OC2=O`, the Potency result in assay [1], in assay [2], in [3], in [4], in [5] and in assay [6] was “inactive” each time. The Potency entry in assay [7], in assay [8], in assay [9], in assay [10], in assay [11] and in assay [13] was “inactive” each time. Further, the Potency result in [15], in assay [16] and in [17] was “inactive” each time. For the same compound, the result in assay [12] and in assay [14] was inactive.

In the case of `COC(=O)c1cccc2oc(-c3cccc4oc(-c5c(C)cccc5O)nc34)nc12`, the Potency result in assay [1], in assay [5], in assay [18], in assay [10], in [19] and in [13] was “inactive” each time. Besides, in assay [17], the Potency entry is “inactive”. In addition, the figures for the Potency in assay [4] and in assay [7] were 0.168 µM (active) and 3.32 µM (active), respectively. Also, the result in [14] was inactive.

Take `COc1c(O)cc(O)c2c(=O)cc(-c3ccccc3)oc12`: the Potency result in assay [1], in assay [2], in [3], in assay [4], in assay [6] and in assay [8] was “inactive” each time. Besides, the Potency entry in assay [18], in assay [9], in [19], in assay [11], in assay [13] and in assay [16] was “inactive” each time. Besides, the Potency result in [17] is “inactive”. For the same compound, the outcome in assay [12] and in assay [14] was inactive.

With `COc1ccc(-c2oc3cc(OC)cc(OC)c3c(=O)c2O)cc1`, the Potency entry in [1], in assay [2], in [3], in assay [5], in assay [6] and in [8] was “inactive” each time. The Potency entry in [10], in assay [19], in assay [13], in assay [15], in assay [20] and in assay [17] was “inactive” each time. For the same compound, the Potency in assay [9] is 10.5 µM (active); in assay [11], 9.35 µM (active). Besides, the compound was called inactive in [12] and in [14].

With `C/C(=C\[C@@H](C)CC/C=C/CC/C=C/C(=O)O)[C@H](O)[C@H](C)C(=O)CCCC1CC(=O)NC(=O)C1`, the Potency entry in assay [1], in assay [2], in [4], in [5], in assay [6] and in assay [7] was “inactive” each time. Also, the Potency entry in [8], in assay [18], in assay [10], in assay [19], in [13] and in assay [15] was “inactive” throughout. Moreover, the Potency entry in assay [16] and in assay [20] was “inactive” throughout. The result in assay [12] was inactive.

As for `C=C(Cl)[C@](Cl)(CBr)CC[C@@H](Br)C(C)(C)Cl`, the Potency in [1] was 10.6 µM (active); in [3], 3.75 µM (active); in assay [4] it was 2.98 µM (active); in [5] it was 8.41 µM (active); in assay [8], 18.8 µM (active); in assay [10], 20.9 µM (active). Further, the Potency in assay [13] was 4.86 µM (active). For the same compound, the Potency entry in assay [2], in [6], in [19], in [11], in assay [15] and in assay [17] was “inactive” throughout. For the same compound, the result in assay [12] and in assay [14] was inactive.

Turning to `C/C(=C\[C@@H](C)CC/C=C/CC/C=C/C(=O)O)[C@@H](O)[C@H](C)C(=O)CCCC1CC(=O)NC(=O)C1`, the Potency result in [1], in assay [2], in [3], in [4], in [5] and in [6] was “inactive” each time. In addition, the Potency result in [7], in assay [8], in assay [18], in [10], in assay [19] and in assay [11] was “inactive” each time. The Potency result in assay [13], in assay [15], in assay [16] and in assay [20] was “inactive” throughout. Moreover, in assay [12], the result was inactive.

As to `O=C1CC(c2ccc(O)cc2)Oc2cc(O)ccc21` (stereo unspecified), the Potency entry in assay [1], in assay [2], in [3], in [4], in [5] and in assay [6] was “inactive” each time. The Potency result in assay [8], in assay [18], in assay [10], in assay [11], in assay [13] and in assay [20] was “inactive” throughout. Moreover, the Potency entry in [17] is “inactive”. For the same compound, the call in assay [12] and in assay [14] was inactive. Besides, the results for the Potency in assay [15] and in assay [16] were 7.41 µM (active) and 30.5 µM (active), respectively.

Consider `CC(=O)c1c(C)cc2c(c1O)C(=O)c1c(O)cc(O)cc1C2=O`, for which the Potency entry in assay [1], in assay [2], in assay [3], in [4], in assay [5] and in [6] was “inactive” in each case. Besides, the Potency entry in assay [7], in assay [8], in assay [18], in assay [9], in assay [19] and in assay [11] was “inactive” throughout. The Potency result in [13], in [15], in [16], in assay [20] and in [17] was “inactive” in each case. For the same compound, the compound was called inactive in assay [12] and in assay [14].

Consider `CN1CC[C@@]2([C@@]34CCN(C)[C@@H]3Nc3ccccc34)c3ccccc3N[C@@H]12`, for which the Potency result in [1], in assay [2], in [3], in assay [4], in [5] and in [6] was “inactive” throughout. Moreover, the Potency result in assay [7], in assay [8], in [18], in [10], in [13] and in assay [15] was “inactive” each time. For the same compound, the Potency entry in assay [20] and in assay [17] was “inactive” throughout. Further, the compound was called inactive in assay [14].

On to `C=C(C)C(=O)O[C@H]1C[C@@]2(C)OC(=CC2=O)/C(C)=C\[C@H]2OC(=O)C(=C)[C@H]12`, for which the Potency is 2.11 µM (active) in [1]; 5.29 µM (active) in [2]; 1.88 µM (active) in [3]; 6.68 µM (active) in assay [4]; 0.662 µM (active) in assay [7]; 10.6 µM (active) in [8]. Moreover, the Potency in assay [18] was 2.96 µM (active); in assay [9], 1.66 µM (active); in assay [10], 3.32 µM (active); in [11], 2.09 µM (active); in assay [15] it was 18.6 µM (active); in assay [16], 0.216 µM (active). The Potency in assay [20] is 13.2 µM (active). The Potency result in [19] and in [17] was “inactive” each time. Besides, the compound was classed as inactive in assay [12] and in [14].

On to `C[C@@]1(CCC(=O)Nc2c(O)ccc(C(=O)O)c2O)C(=O)C=C[C@]23C[C@H]4C[C@H](O[C@@]4(C)C2)C31` (stereo partly specified), for which the Potency result in assay [1], in assay [2], in [3], in assay [4], in [5] and in assay [6] was “inactive” in each case. For the same compound, the Potency result in assay [7], in [8], in assay [18], in assay [9], in assay [10] and in [11] was “inactive” each time. In addition, the Potency result in assay [13], in assay [15], in assay [16], in [20] and in [17] was “inactive” throughout. Besides, the outcome in assay [12] was inactive.
